For 56 compounds, inhibition and outcome results are on record in PubChem BioAssay AID588727 (Southern Research Specialized Biocontainment Screening …, 2011).

Hit rate of the full screen: of about 350,000 compounds, about 450 (0.13%) were called active. The rule behind the calls is not given here. These entries were drawn from the full list. Measured potencies and affinities stand elsewhere.

The test can be described thus: inhibitors of VEEV TC-83 cytopathic effect, confirmation, Vero cells (AID 588727). To be noted: VEEV TC-83 cytopathic effect inhibition, at 20 µM; stronger effect = higher value unless noted. (In general: Damage to the host cells serves as the signal in cytopathic effect assays.)
As usually defined, the inhibition is how much of the control response was suppressed. For `Cc1cc(NC(=O)COc2ccccc2C)ccc1NC(=O)c1ccco1`, the inhibition was 2.11% (inactive).

`COc1ccc(S(=O)(=O)N(C)c2ccc(C(=O)Nc3cccnc3)cc2)cc1`: the inhibition is 8.16% (inactive).

In the case of `C=C1CC2C(=O)N(Cc3cc(OC)ccc3OC)C(C(=O)OCC)(C(=O)OCC)C1N2C(=O)OC(C)(C)C` (configuration not stated), the inhibition result is “inactive”.

Regarding `CCN1C/C(=C/c2ccc(OC)c(O)c2)C(=O)/C(=C/c2ccc(OC)c(O)c2)C1`, the inhibition entry was “inactive”.

Consider `COc1ccc(/C=C2\CN(Cc3ccccc3)C/C(=C\c3ccc(OC)cc3OC)C2=O)c(OC)c1`, for which the inhibition was 6.18% (inactive).

On to `Cc1cc(C)cc(-n2ncc3c2CCCC3NC(=O)CCCn2cncn2)c1` (configuration not stated), for which the inhibition is 0.41% (inactive).

For the compound `CCOc1ccccc1-c1nc(CN2CCCC2c2nccs2)c(C)o1` (configuration not stated), the inhibition was 8.27% (inactive).

`COc1ccccc1C1CCCN1Cc1nc(-c2cc3c(cc2Cl)OCO3)oc1C` (configuration not stated): the inhibition was 3.15% (inactive).

`COc1ccc(OC)c(S(=O)(=O)NCCS(=O)(=O)N2CCN(c3ccccc3)CC2)c1`: the inhibition is 0.7% (inactive).

`Cc1nc2ccccc2c(=O)n1NC(=O)/C=C/c1ccc(Br)cc1`: the inhibition result was “inactive”.

In the case of `Cc1c(NC(=O)Nc2ccccc2)c(=O)n(-c2ccccc2)n1C`, the inhibition result was “inactive”.

Take `O=C(NNC(=O)c1ccc2ccccc2c1O)NC1CCCCC1`: the inhibition was 2.22% (inactive).

As for `O=C(NC1CCCCC1)c1cc2ccccc2cc1O`, the inhibition entry was “inactive”.

As for `O=S(=O)(c1cccc2nsnc12)N1CCc2ccccc21`, the inhibition result is “inactive”.

Regarding `Cc1nnc(N2CCCC(C(=O)NCc3cccc(F)c3)C2)c2nn(-c3ccccc3)c(C)c12` (configuration not stated), the inhibition is 7.4% (inactive).

On to `Cc1ccc(CNc2nc(N)c([N+](=O)[O-])c(NCCO)n2)cc1`, for which the inhibition is 5.11% (inactive).

On to `O=c1c2sccc2nc(SCc2cc(=O)n3cc(Cl)ccc3n2)n1-c1ccc(F)cc1`, for which the inhibition is 6.28% [measured here: 10K pilot screen inhibition, stronger effect = higher value] and the compound was called inactive.

For `Cn1c(C(=O)NCc2cccs2)cc2c(=O)n(C)c3ccccc3c21`, the inhibition was 0.66% (inactive).

In the case of `Cc1ccc2c(c1)cc(C(=O)N[C@@H](Cc1ccccc1)C(=O)O)n2C`, the inhibition result is “inactive”.

As for `Cn1c(C(=O)NCC2CCCO2)cc2oc3ccccc3c21` (configuration not stated), the inhibition is 6.64% (inactive).

With `COCCNC(=O)c1cc2oc3ccccc3c2n1C`, the inhibition is 3.48% (inactive).

In the case of `Cc1c(C(=O)NCc2cccs2)oc2ccccc12`, the inhibition was 1.87% (inactive).

In the case of `COc1cccc(CNC(=O)c2cc3oc4ccccc4c3n2C)c1OC`, the inhibition is 55% (inactive).

As for `Cc1ccc(CNC(=O)c2cc3c(=O)n(C)c4ccccc4c3n2C)cc1`, the inhibition is 0.2% (inactive).

`CCOc1ccccc1CNC(=O)c1cc2occc2n1C`: the inhibition was 3.56% (inactive).

`CC(C)CCC(=O)N1CCC(N2CCC(C(=O)NCc3ccccn3)CC2)CC1`: the inhibition was 0.93% (inactive).

Regarding `CC(C)(C)n1nc2c(c1NC(=O)c1ccc(F)c(F)c1)CS(=O)(=O)C2`, the inhibition is 0.7% (inactive).

In the case of `O=C(C1CC(=O)N(c2ccc(F)cc2)C1)N1CCCCCC1` (configuration not stated), the inhibition result is “inactive”.

On to `O=C1c2cccnc2C(=O)N1CO`, for which the inhibition was 0.3% (inactive).

Take `CC(C)(C)C1CCc2c(sc3c2C(=O)NC(c2ccco2)N3)C1` (configuration not stated): the inhibition is 0.21% (inactive).

Consider `CCC(=O)Nc1cc(C(=O)O)ccc1Sc1ccccc1`, for which the inhibition is 0.44% (inactive).

Consider `Cn1cc(CCC(=O)NCc2cccc(Cl)c2)c2ccccc21`, for which the inhibition is 0.85% (inactive).

As to `O=C(COC(=O)c1ccc(Cl)cc1[N+](=O)[O-])NCc1ccco1`, the inhibition is 0.06% (inactive).

`Cc1ccc(S(=O)(=O)Nc2ccc(C(=O)NCCCn3ccnc3)cc2)cc1[N+](=O)[O-]`: the inhibition is 0.22% (inactive).

Turning to `COc1ccc(COC(=O)c2cccc(S(=O)(=O)N3CCN(C(C)=O)CC3)c2)cc1F`, the inhibition was 1.43% (inactive).

With `CC(=O)OC1CCC2(C)C3CCC4(C)C(C(C)=O)CCC4C3CC3OC32C1` (configuration not stated), the inhibition is 4.89% (inactive).

Turning to `CC12CC[C@H]3[C@@H](CCC4(O)C[C@H](O)CCC34/C=N/NC(=O)Cc3ccccc3)C1(O)CCC2C1=CC(=O)OC1` (some centres not stated), the inhibition is 1.62% (inactive).

`CC(=O)OC1CC[C@]2(C#N)[C@H]3CC[C@]4(C)[C@H](C5C=CC(=O)O5)CCC4(O)C3CCC2(O)C1` (some centres not stated): the inhibition is 21.3% (inactive).

For `C[C@]12CCC3C(CC[C@@H]4C[C@@H](O)CC[C@]34C)C1CC[C@@H]2O` (some centres not stated), the inhibition is 1.93% (inactive).

As to `CC12CC[C@H]3[C@@H](CCC4(O)C[C@H](O)CCC34/C=N/NC(=O)c3ccccc3F)C1(O)CCC2C1=CC(=O)OC1` (some centres not stated), the inhibition was 8.49% (inactive).

For `CC(=O)OC1CC2(O)C3CCC4CC(O)CCC4(C)C3CCC2(C)C1C1=CC(=O)OC1` (configuration not stated), the inhibition was 24.4% (inactive).

`C[C@]12CCC3C(CC[C@H]4C[C@H](O)CC[C@]34C)C1CC(=O)[C@@H]2O` (some centres not stated): the inhibition was 2.26% (inactive).

As for `CC(C)c1ccc(NC(=O)CN2C(=O)NC3(CCCC3)C2=O)cc1`, the inhibition result was “inactive”.

Turning to `CCOC(=O)C1CCCN(C(=O)c2cc3cc4ccc(OC)cc4nc3o2)C1` (configuration not stated), the inhibition was 1.72% (inactive).

As for `Cc1ccc(N2C(=O)N3[C@H]4c5ccccc5OC[C@@H]4[C@@H](c4ccccc4)[C@@]3(C)C2=O)cc1`, the inhibition is 0.66% (inactive).

With `CN(CC(=O)Nc1cccc(F)c1)C(=O)CCc1nc2cc(S(=O)(=O)N3CCOCC3)ccc2n1C`, the inhibition was 0.55% (inactive).

Regarding `CC(C)Oc1ccc(CSc2nnc3n(C)c(=O)c4c5c(sc4n23)CCCC5)cc1`, the inhibition entry was “inactive”.

As for `CCCCNC(=O)COC(=O)c1ccc(SC)cc1OC`, the inhibition is 2.58% (inactive).

On to `CC(=O)Nc1ccc(S(=O)(=O)N2CCC(NC(=O)C(Cc3cccc(F)c3)NC(C)=O)CC2)cc1` (configuration not stated), for which the inhibition is 0.28% (inactive).

Regarding `CC(=O)O[C@@H]1CC[C@]2(C)C3CC[C@@]4(C)C(C[C@@H](O)[C@@H]4O)C3[C@@H](OC(C)=O)C[C@H]2C1` (some centres not stated), the inhibition is 0.36% (inactive).

Turning to `CC12CC[C@H]3[C@@H](CCC4(O)C[C@H](O)CCC34/C=N/NC(=O)c3ccc(O)cc3)C1(O)CCC2C1=CC(=O)OC1` (some centres not stated), the inhibition is 0.73% (inactive).

Regarding `COc1ccc(C(=O)N/N=C/C23CC[C@@H](O)CC2(O)CC[C@@H]2[C@@H]3CCC3(C)C(C4=CC(=O)OC4)CCC23O)cc1` (some centres not stated), the inhibition was 42.5% (inactive).

On to `C[C@]12CCC3C(CCC4=CC(O)CC[C@@]43/C=N/O)C1(O)CCC2C1=CC(=O)OC1` (some centres not stated), for which the inhibition is 27.9% (inactive).

Take `CC(=O)[C@@]1(O)CCC2C3CC[C@H]4C[C@@H](O)CC[C@]4(C)C3CC[C@@]21C` (some centres not stated): the inhibition was 6.31% (inactive).

Consider `COc1cc(C(=O)N/N=C/C23CC[C@@H](O)CC2(O)CC[C@@H]2[C@@H]3CCC3(C)C(C4=CC(=O)OC4)CCC23O)ccc1O` (some centres not stated), for which the inhibition was 7% (inactive).

Take `C[C@H]1CC[C@@H]2[C@@H](C)[C@H]3[C@H](C[C@H]4[C@@H]5CC=C6C[C@@H](O[C@@H]7O[C@H](CO)[C@H](O)[C@H](O[C@@H]8O[C@H](CO)[C@@H](O)[C@H](O)[C@H]8O)[C@H]7O[C@@H]7O[C@@H](C)[C@H](O)[C@@H](O)[C@H]7O)CC[C@]6(C)[C@H]5CC[C@]34C)N2C1`: the inhibition entry is “inactive”.
